Our source for the growth values is PubChem BioAssay (NCI).

This is part of a sample that, as a whole, favours compounds with a hit. Of some 83,000 tested, about 20% had one in any assay.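 The test compound was applied at a single concentration to cells in 96-well plates for 48 hours, and percent growth was recorded.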 A number with no mark means an inactive call. Active and inactive are the calls of the source. The calls were made as follows: active = growth percent below 10; inactive = the rest.

What all share (test): NCI-60 one-dose screen, 48 h (100 = growth as untreated, 0 = no growth, -100 = all killed)
The test system of one experiment is K-562 leukemia. The settings on record: 10 µM unless noted.
A further experiment has as its system MALME-3M melanoma. The settings on record: 10 µM unless noted.
In the next experiment the test system is RXF 393 renal. The settings on record: 10 µM unless noted.
The subject of another experiment is SF-295 CNS. The settings on record: 10 µM unless noted.
A further experiment has as its system HCT-15 colon. As to conditions: 10 µM.
The subject of a further experiment is UACC-62 melanoma. As to conditions: 10 µM unless noted.
In a further experiment the test system is LOX IMVI melanoma. As to conditions: 10 µM unless noted.
In the next experiment the test system is SK-MEL-2 melanoma. As to conditions: 10 µM unless noted.
The test system of a further experiment is TK-10 renal. As to conditions: 10 µM unless noted.
The subject of a further experiment is A498 renal. The settings on record: 10 µM unless noted.
A further experiment relates to HL-60(TB) leukemia. The settings on record: 10 µM unless noted.
For the next experiment, the system named is MOLT-4 leukemia. As to conditions: 10 µM.
A further experiment has as its system OVCAR-4 ovarian. The settings on record: 10 µM unless noted.
Another experiment concerns NCI/ADR-RES ovarian. The settings on record: 10 µM unless noted.
Another experiment has as its system T-47D breast. The settings on record: 10 µM unless noted.
A further experiment relates to BT-549 breast. The settings on record: 10 µM.
The next experiment concerns HCC-2998 colon. As to conditions: 10 µM unless noted.
The subject of the next experiment is UACC-257 melanoma. As to conditions: 10 µM unless noted.
A further experiment concerns OVCAR-8 ovarian. As to conditions: 10 µM unless noted.
For another experiment, the system named is ACHN renal. The settings on record: 10 µM unless noted.

On to `CC(=O)[O][Hg][c]1ccccc1`, for which the growth with K-562 leukemia is -21% (active); in the experiment on MALME-3M melanoma, -88% (active); in the experiment on RXF 393 renal it was -92% (active); in the experiment with SF-295 CNS it was 13.6%; in the experiment on HCT-15 colon it was -65.5% (active); in the experiment with UACC-62 melanoma, -69% (active). The growth was -88.2% (active) in the experiment on LOX IMVI melanoma; -52.9% (active) in the experiment on SK-MEL-2 melanoma; -94.7% (active) in the experiment with TK-10 renal; -46.6% (active) with A498 renal; -27.5% (active) in the experiment on HL-60(TB) leukemia; -10.9% (active) with MOLT-4 leukemia. Also, the growth in the experiment with OVCAR-4 ovarian is -25.2% (active); in the experiment on NCI/ADR-RES ovarian, -39.1% (active); with T-47D breast it was -42.1% (active); in the experiment with BT-549 breast, -96.7% (active); in the experiment with HCC-2998 colon, -96.5% (active).
For the molecule `CC(C)(NC(=O)c1nn(CCCCCF)c2ccccc12)c1ccccc1`, the growth was 89.8% with K-562 leukemia; 108% in the experiment on MALME-3M melanoma; 112% in the experiment with RXF 393 renal; 101% with SF-295 CNS; 77% with UACC-257 melanoma; 96.3% in the experiment on HCT-15 colon. In addition, the growth with UACC-62 melanoma was 75.4%; with LOX IMVI melanoma, 96.3%; with SK-MEL-2 melanoma, 87%; in the experiment on TK-10 renal, 103%; in the experiment with A498 renal it was 94.8%; with HL-60(TB) leukemia it was 88.3%. Besides, the growth with MOLT-4 leukemia was 71.9%; in the experiment with OVCAR-8 ovarian it was 83.5%; in the experiment on OVCAR-4 ovarian it was 88.5%; in the experiment with NCI/ADR-RES ovarian, 92.8%; in the experiment on T-47D breast, 75.4%; in the experiment on BT-549 breast it was 73.5%. Also, the growth with HCC-2998 colon is 105%.
On to `C[C@]12CCc3sc(-c4ccc(Cl)cc4)nc3C1=CC[C@@H]1[C@@H]2CC[C@]2(C)C(=O)CC[C@@H]12`, for which the growth is 7.44% (active) in the experiment with K-562 leukemia; 75% in the experiment with MALME-3M melanoma; -36.9% (active) in the experiment with RXF 393 renal; 5.96% (active) in the experiment on SF-295 CNS; 99% in the experiment with UACC-257 melanoma; 34.6% with HCT-15 colon. Also, the growth is 51.1% in the experiment with UACC-62 melanoma; 55.1% in the experiment with LOX IMVI melanoma; 70.6% with ACHN renal; 73.3% in the experiment on A498 renal; 39% in the experiment on HL-60(TB) leukemia; 8.47% (active) with MOLT-4 leukemia. Moreover, the growth in the experiment on OVCAR-8 ovarian was 80.4%; in the experiment with OVCAR-4 ovarian, 74%; with NCI/ADR-RES ovarian it was 81.6%; with T-47D breast, 66.2%; with BT-549 breast it was 60.6%; in the experiment with HCC-2998 colon, 90.4%.
For `CCOC(=O)Nc1cc(Cl)c([N+](=O)[O-])c(NC(=O)OCC)n1`, the growth in the experiment on K-562 leukemia is 8.75% (active); in the experiment on MALME-3M melanoma, 99.3%; in the experiment with RXF 393 renal, 99.3%; in the experiment on SF-295 CNS it was 101%; with UACC-257 melanoma it was 88.8%; in the experiment on UACC-62 melanoma it was 82.6%. For the same molecule, the growth is 61.5% in the experiment with LOX IMVI melanoma; 74.6% in the experiment on SK-MEL-2 melanoma; 103% in the experiment with TK-10 renal; 53.6% with ACHN renal; 93.1% with A498 renal; 38.2% in the experiment on HL-60(TB) leukemia. Moreover, the growth was 79.6% in the experiment with MOLT-4 leukemia; 64.6% with OVCAR-8 ovarian; 112% in the experiment on OVCAR-4 ovarian; 102% with NCI/ADR-RES ovarian; 82.1% in the experiment with T-47D breast; 94.6% with BT-549 breast. In addition, in the experiment on HCC-2998 colon, the growth was 103%.
As to `Nc1ccc(N)c2c1Oc1ccccc1O2`, the growth with K-562 leukemia is 92.1%; in the experiment on MALME-3M melanoma it was 111%; with SF-295 CNS, 101%; with UACC-257 melanoma, 102%; in the experiment with HCT-15 colon, 105%; with UACC-62 melanoma it was 98.6%. Further, the growth with LOX IMVI melanoma was 90.3%; in the experiment with SK-MEL-2 melanoma, 95.9%; in the experiment on TK-10 renal it was 131%; in the experiment with ACHN renal, 94.7%; in the experiment on A498 renal it was 92.9%; with HL-60(TB) leukemia it was 69.4%. Also, the growth was 81.6% with MOLT-4 leukemia; 97.5% with OVCAR-8 ovarian; 110% in the experiment on OVCAR-4 ovarian; 94.9% in the experiment with NCI/ADR-RES ovarian; 98.1% with T-47D breast; 97.9% in the experiment with BT-549 breast. Besides, the growth in the experiment on HCC-2998 colon was 108%.
As to `O=C(O)c1cccc(CCl)c1`, the growth in the experiment on K-562 leukemia was 101%; in the experiment on MALME-3M melanoma it was 110%; with RXF 393 renal it was 112%; in the experiment on UACC-257 melanoma it was 94.2%; with HCT-15 colon it was 93%; in the experiment with UACC-62 melanoma it was 108%. The growth was 95.8% in the experiment on LOX IMVI melanoma; 103% with SK-MEL-2 melanoma; 97.5% in the experiment on TK-10 renal; 100% in the experiment with ACHN renal; 117% with A498 renal; 93.4% with HL-60(TB) leukemia. Moreover, the growth in the experiment on MOLT-4 leukemia was 93.2%; with OVCAR-8 ovarian, 96.5%; with OVCAR-4 ovarian, 105%; with NCI/ADR-RES ovarian, 103%; with T-47D breast, 96.3%; in the experiment on BT-549 breast, 96.6%. The growth in the experiment on HCC-2998 colon is 112%.
On to `OC1(c2ccc(Cl)cc2Cl)c2ccccc2C2=NCCN21` (centres undefined), for which the growth was 81.1% in the experiment with K-562 leukemia; 100% with MALME-3M melanoma; -13% (active) with RXF 393 renal; 95.3% in the experiment with SF-295 CNS; 86.2% in the experiment on UACC-257 melanoma; 101% in the experiment on HCT-15 colon. Moreover, the growth with UACC-62 melanoma is 94%; in the experiment with LOX IMVI melanoma it was 90.7%; in the experiment on SK-MEL-2 melanoma it was 98.2%; in the experiment on TK-10 renal it was 76.6%; in the experiment on ACHN renal it was 103%; with A498 renal, 94.4%. In addition, the growth in the experiment with HL-60(TB) leukemia was 63.3%; in the experiment on MOLT-4 leukemia it was 78.9%; with OVCAR-8 ovarian it was 102%; in the experiment on OVCAR-4 ovarian it was 105%; in the experiment on NCI/ADR-RES ovarian, 96.3%; in the experiment on T-47D breast it was 93.3%. Besides, the growth in the experiment with BT-549 breast is 93.5%; in the experiment on HCC-2998 colon, 75.3%.
Take `N#Cc1ncc(/N=C/c2ccc(N(CCCl)CCCl)cc2)s1`: the growth is 37.6% in the experiment with K-562 leukemia; 84.7% with RXF 393 renal; 58.4% with SF-295 CNS; 82.4% with UACC-257 melanoma; 50.6% with HCT-15 colon; 32% in the experiment on UACC-62 melanoma. Further, the growth with LOX IMVI melanoma is 61.3%; in the experiment with SK-MEL-2 melanoma it was 57%; in the experiment on TK-10 renal, 92.8%; with ACHN renal, 33.8%; with A498 renal it was 88.2%; in the experiment on HL-60(TB) leukemia, 39.3%. The growth in the experiment with MOLT-4 leukemia was 42.7%; in the experiment with OVCAR-8 ovarian, 78.3%; with OVCAR-4 ovarian, 81.9%; in the experiment on NCI/ADR-RES ovarian, 70.8%; with T-47D breast, 64.2%; with BT-549 breast, 66%. Moreover, in the experiment on HCC-2998 colon, the growth was 96.8%.
For `Cc1cc([N+](=O)[O-])c(Cl)cc1NS(=O)(=O)c1ccccc1`, the growth is 71% in the experiment with K-562 leukemia; 37.9% with MALME-3M melanoma; 91.9% in the experiment with RXF 393 renal; 65.7% with SF-295 CNS; 73.1% in the experiment on HCT-15 colon; 37.1% in the experiment with UACC-62 melanoma. The growth is 81.2% in the experiment with LOX IMVI melanoma; 55.5% in the experiment with SK-MEL-2 melanoma; 110% with TK-10 renal; 83.1% in the experiment on ACHN renal; 67.2% in the experiment on A498 renal; 57.3% in the experiment on HL-60(TB) leukemia. For the same molecule, the growth with MOLT-4 leukemia is 74.5%; in the experiment on OVCAR-8 ovarian, 78.1%; in the experiment with OVCAR-4 ovarian it was 71.4%; in the experiment on NCI/ADR-RES ovarian it was 78.7%; with T-47D breast it was 59.5%; in the experiment with BT-549 breast, 62.5%. Moreover, the growth in the experiment on HCC-2998 colon was 80.6%.
